Consider 39 compounds from PubChem BioAssay (NCI).

The nature of assay [1]: NCI Yeast Anticancer Drug Screen. Data for the rad50 strain (AID 155).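 Also: 0% = growth of vehicle-only cultures of the same strain.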 The note with it: S. cerevisiae rad50 strain growth inhibition; at 50.0 µM; hits give high values. A digest of the protocol: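 A DNA repair-deficient yeast mutant serves as the test organism; compound-induced growth inhibition is calculated against vehicle-treated cells.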
Assay [2] can be described thus: NCI Yeast Anticancer Drug Screen. Data for the mec2-1 strain (AID 157). The settings on record: S. cerevisiae mec2-1 strain, at 50.0 µM, hits give high values. In short, it runs like this:
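Strain: mec2-1 (DNA repair/cell cycle alteration). Compound exposure, then growth measured; inhibition expressed relative to vehicle.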

A short description of assay [3]: NCI Yeast Anticancer Drug Screen. Data for the sgs1 mgt1 strain (AID 161).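 Also: 0% = growth of cultures given vehicle only.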 The note with it: S. cerevisiae sgs1 mgt1 strain, at 50.0 µM, hits give high values. In short, it runs like this:
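Genetically altered yeast, compound exposure, growth inhibition relative to vehicle.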

Assay [4] can be described thus: NCI Yeast Anticancer Drug Screen. Data for the cln2 rad14 strain (AID 165).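 Also: 0% = growth equal to vehicle treated cultures.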 The settings on record: S. cerevisiae cln2 rad14 strain, at 50.0 µM, hits give high values. In short, it runs like this:
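Compounds are applied to the cln2 rad14 yeast strain, and growth is then compared with that of vehicle-treated cultures to give inhibition.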

Assay [5] in a line: NCI Yeast Anticancer Drug Screen. Data for the bub3 strain (AID 167). The note with it: S. cerevisiae bub3 mutant strain, at 50.0 µM, hits give high values. A digest of the protocol:
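Inhibition values come from growth of compound-treated mutant yeast normalised to vehicle-treated controls.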

Assay [6] in a line: NCI Yeast Anticancer Drug Screen. Data for the mlh1 rad18 strain (AID 175). The settings on record: S. cerevisiae mlh1 rad18 strain growth inhibition; at 50.0 µM; hits give high values. A digest of the protocol: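 Read-out is yeast growth inhibition, calculated against vehicle-only controls. The compound was applied to a strain engineered with DNA damage repair alterations.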

Molecules are shown by their SMILES. Compounds without any hit were thinned out: in the full panel of roughly 79,000, 15% have a hit. Unmarked numbers belong to inactive results. Activity calls are given as the source filed them. Rule as the data show it: active = growth inhibition above about 70%; inactive = the rest. Where a SMILES comes first, the peptide text is derived from it. [ ]: non-standard residue; d: D form. ξ: configuration not given here. ξA = CC(N)C(=O)O

As for `O=C(O)C1CCC2CCCC21` (centres undefined), the growth inhibition is -25.2% in assay [1]; -7.3% in assay [2]; 8.95% in assay [3]; -10.9% in assay [4]; -18% in assay [5]; 15.5% in assay [6].
With `CCO/C=C(\C(=O)OC)S(=O)(=O)c1ccc(C)cc1`, the growth inhibition in assay [1] was -18.5%; in assay [2] it was 3.1%; in assay [3], 2.35%; in assay [4], 1.7%; in assay [5], -9.1%; in assay [6] it was -19.5%.
On to `CC(=O)OC1(C(=O)O)CCCCC1`, for which the growth inhibition in assay [1] is 5.8%; in assay [2], 14%; in assay [3], -0.05%; in assay [4], -19.9%; in assay [5], 5.25%; in assay [6], 9.65%.
On to `C=CS(=O)(=O)c1ccc(NC(=O)Nc2ccc(Cl)cc2)cc1`, for which the growth inhibition was -0.55% in assay [1]; 1.7% in assay [2]; -8.8% in assay [3]; 12.8% in assay [4]; 1.25% in assay [5]; 5.85% in assay [6].
On to `CC1NC(=O)CC(c2ccccc2)N(N=O)C1c1ccccc1` (centres undefined), for which the growth inhibition is -53.5% in assay [1]; -3.3% in assay [2]; -4.1% in assay [3]; -7% in assay [4]; -9.05% in assay [5]; 8.65% in assay [6].
For the compound `Cc1ccc(/C=N/NC(N)=S)c(C)c1`, the growth inhibition was 8.5% in assay [1]; -25.4% in assay [2]; 17.3% in assay [3]; -30.9% in assay [4]; 7.15% in assay [5]; 16.6% in assay [6].
As for `CCc1cccc(NC(=O)c2cc(/C=C/c3ccccc3)[nH]c(=S)n2)c1`, the growth inhibition in assay [1] was -15.9%; in assay [2], -19.4%; in assay [3], 6.95%; in assay [4], -1.85%; in assay [5], -6.85%; in assay [6], -12.1%.
For `Nc1c(-c2nc3ccccc3[nH]2)sc(=S)n1-c1ccc(Cl)cc1`, the growth inhibition in assay [1] was -11.6%; in assay [2], -30.7%; in assay [3] it was 2.75%; in assay [4], 8.9%; in assay [5], 7.8%; in assay [6], -6.5%.
Consider `COC(=O)C(C(=O)C(=O)Nc1ccc(C)cc1C)c1nc2ccc([N+](=O)[O-])cc2[nH]c1=O` (centres undefined), for which the growth inhibition in assay [1] was 9.05%; in assay [2], -1.7%; in assay [3], 4.05%; in assay [4], 7.95%; in assay [5], 4.2%; in assay [6] it was 6.65%.
Turning to `NC(=O)Nc1ccc(Cc2ccc(NC(N)=O)cc2)cc1`, the growth inhibition in assay [1] is -15.4%; in assay [2], -26.8%; in assay [3] it was 10.7%; in assay [4], 10.8%; in assay [5], 12.9%; in assay [6], 12.3%.
In the case of `O=c1[nH]c2c(Cl)c(Cl)cc(Cl)c2o1`, the growth inhibition in assay [1] is 51.1%; in assay [2] it was 6.4%; in assay [3], 23.9%; in assay [4], 48.2%; in assay [5] it was 13.6%; in assay [6], 43.6%.
Take `O=C1OC(=O)C(=C(c2ccccc2)c2ccccc2)C1=C(c1ccccc1)c1ccccc1`: the growth inhibition was 51.8% in assay [1]; 64.1% in assay [2]; 48.4% in assay [3]; 43.5% in assay [4]; 53.1% in assay [5]; 76.8% (active) in assay [6].
Turning to `COC(=O)c1nc(N)nc(C(=O)OC)c1C(=O)/C=C/c1ccccc1`, the growth inhibition in assay [1] is -4.2%; in assay [2], -8.5%; in assay [3], -21.5%; in assay [4] it was -16.1%; in assay [5], -26.4%; in assay [6], -17.6%.
On to `CCOC(=O)C(NC(=O)c1ccccc1)C1NC(C(=O)O)C(C)(C)S1` (centres undefined), for which the growth inhibition in assay [1] is -23.1%; in assay [2], 5.6%; in assay [3], -5.1%; in assay [4], -21.8%; in assay [5], 0.8%; in assay [6] it was 3.55%.
With `Cc1ncc2c[n+]([O-])ccn12`, the growth inhibition in assay [1] is 6.05%; in assay [2] it was 10.9%; in assay [3], -4%; in assay [4] it was -1.25%; in assay [5] it was 17.4%; in assay [6], 7.8%.
Take `Cc1ccc2c(ccc3nnc(C)n32)c1`: the growth inhibition was 9.15% in assay [1]; 4.05% in assay [2]; 4.65% in assay [3]; -2.95% in assay [4]; 2.75% in assay [5]; 10.8% in assay [6].
`CC1=C(C(=O)CC(=O)Nc2ccc(Cl)c(Cl)c2)Sc2ccccc2N1`: the growth inhibition in assay [1] was 8.1%; in assay [2] it was 21.9%; in assay [3], -4.3%; in assay [4], 13.7%; in assay [5], 0.25%; in assay [6] it was 20.9%.
With `Cc1ccc(N)c(C#N)c1`, the growth inhibition in assay [1] was -11.8%; in assay [2], 11.7%; in assay [3], -5.7%; in assay [4], 1%; in assay [5], -5%; in assay [6], 4.65%.
With `CNC(=S)ON1CCCCC1`, the growth inhibition was 6.65% in assay [1]; 19.9% in assay [2]; -23.3% in assay [3]; -7.95% in assay [4]; -5.95% in assay [5]; -38.5% in assay [6].
Turning to `CCCC(=O)c1c(NOC2OCC(OC(C)=O)C(OC(C)=O)C2OC(C)=O)nc(OC)n(C)c1=O` (centres undefined), the growth inhibition in assay [1] was -24.7%; in assay [2] it was 3.1%; in assay [3], -40.1%; in assay [4], 6.8%; in assay [5] it was -15.9%; in assay [6] it was -16.6%.
Regarding `CC(=O)OC1C(NC(=O)OCc2ccccc2)CC(NC(=O)OCc2ccccc2)C(O)C1O` (centres undefined), the growth inhibition in assay [1] is 34.4%; in assay [2] it was -12.5%; in assay [3] it was 5.4%; in assay [4], -10.1%; in assay [5] it was -1.9%; in assay [6], 4.9%.
As to `Cc1cc(=O)[nH]c(N/N=C/c2ccc(O)cc2)n1`, the growth inhibition in assay [1] is -28.9%; in assay [2], -44.5%; in assay [3], -14.7%; in assay [4], 2.65%; in assay [5], -30.4%; in assay [6], -26.8%.
As to `COC(=O)C1=C(C(=O)OC)SC(=C2C3=C(SC(C(=O)OC)=C(C(=O)OC)S3)c3ccccc32)S1`, the growth inhibition in assay [1] was 31.1%; in assay [2] it was -2.15%; in assay [3] it was 21.9%; in assay [4], 18.9%; in assay [5], -4.6%; in assay [6], 21.2%.
`Cc1cncc(C)c1`: the growth inhibition is 17.6% in assay [1]; -22.1% in assay [2]; 5.6% in assay [3]; -6.85% in assay [4]; 7.2% in assay [5]; 8.5% in assay [6].
As to `N#CC1(Cc2ccccc2)c2ccccc2-c2ccccc21`, the growth inhibition is 34.2% in assay [1]; 27.8% in assay [2]; 28.8% in assay [3]; 1.85% in assay [4]; 24.9% in assay [5]; 45% in assay [6].
With `CO/C=C/c1cc2c(cc1Br)OCO2`, the growth inhibition in assay [1] was 10.9%; in assay [2] it was 5.15%; in assay [3] it was 25.4%; in assay [4] it was 0.75%; in assay [5], 11.4%; in assay [6], 12.3%.
`CCCCCCCCCCOC1C(C(C)OCCCN(C)C)OC2OC3(CCCCC3)OC21` (centres undefined): the growth inhibition in assay [1] is 91.8% (active); in assay [2], 93.3% (active); in assay [3], 40.7%; in assay [4], 16.1%; in assay [5], -31.6%; in assay [6], 86.2% (active).
`COC(=O)CCNC(C(=O)O)C(C)(C)SCCC(=O)OC` (centres undefined): the growth inhibition in assay [1] is -18.6%; in assay [2], -19.1%; in assay [3] it was -7.9%; in assay [4] it was 24.5%; in assay [5], 24.5%; in assay [6], -20.4%.
As to `N#C/C(=C\c1cc(F)cc(F)c1)c1ccccn1`, the growth inhibition was 9.7% in assay [1]; -0.95% in assay [2]; 0.65% in assay [3]; 3.25% in assay [4]; 3.2% in assay [5]; 30.2% in assay [6].
Take `CCCCOc1ccc2nc(C)cc(N/N=C/c3ccc(OC)c4ccccc34)c2c1`: the growth inhibition was 46.4% in assay [1]; 19.6% in assay [2]; 44.1% in assay [3]; 42.9% in assay [4]; -2.35% in assay [5]; 41.1% in assay [6].
For `Nc1ccc([N+](=O)[O-])c(Cl)c1`, the growth inhibition in assay [1] was 5.35%; in assay [2], -8.3%; in assay [3], -11%; in assay [4] it was -18.1%; in assay [5] it was -13.1%; in assay [6], 13.3%.
`CSc1ccc(NC(=O)Nc2cc(C)ccc2Cl)cc1`: the growth inhibition in assay [1] is -2.05%; in assay [2], 23%; in assay [3] it was 25.9%; in assay [4] it was -4.05%; in assay [5], 41.1%; in assay [6], 19.6%.
As to `CC(NC(=O)CNC(=O)CNC(=O)CNC(=O)CN)C(=O)O` (centres undefined) (H-GGGG[ξA]-OH), the growth inhibition in assay [1] was -26.9%; in assay [2], -30.9%; in assay [3], -8.55%; in assay [4] it was -10.6%; in assay [5], -14.5%; in assay [6] it was -31.6%.
With `S=C1CNC(=S)CN1`, the growth inhibition is -4.15% in assay [1]; -21.9% in assay [2]; 0.7% in assay [3]; 8.75% in assay [4]; 10.8% in assay [5]; -22.9% in assay [6].
Consider `Cc1cc(C2(O)CCCc3ccccc32)[n+]([O-])cc1C` (centres undefined), for which the growth inhibition was -17.3% in assay [1]; -2.9% in assay [2]; -9.4% in assay [3]; -4.8% in assay [4]; 0.75% in assay [5]; 2.75% in assay [6].
`CC(=O)[CH-]C(=O)Nc1ccccc1.CC(=O)[CH-]C(=O)Nc1ccccc1.CC[O-].CC[O-].[Ti+4]`: the growth inhibition in assay [1] is -16.4%; in assay [2], 14.3%; in assay [3], 11.3%; in assay [4], 21%; in assay [5], 12.8%; in assay [6] it was 12.7%.
In the case of `CC1=NN(C(=O)Cc2ccccc2)C(=O)/C1=C\c1ccc([N+](=O)[O-])cc1`, the growth inhibition was -38.2% in assay [1]; -41.5% in assay [2]; -52.4% in assay [3]; -26.4% in assay [4]; -55% in assay [5]; -55.8% in assay [6].
As to `O=C1C(=Cc2ccc([N+](=O)[O-])o2)C(=O)N(CCc2ccccc2)S(=O)(=O)N1CCc1ccccc1`, the growth inhibition in assay [1] is 38.9%; in assay [2], -3.65%; in assay [3], 10.8%; in assay [4], -22.5%; in assay [5], -6.6%; in assay [6], 2.4%.
Regarding `O=C(O)c1ncn2c(=O)n(CCCl)nnc12`, the growth inhibition in assay [1] is -18.9%; in assay [2], -16.4%; in assay [3], -15.8%; in assay [4] it was -27.8%; in assay [5], -0.55%; in assay [6], 9.2%.
